# Measurements: PubChem BioAssay (NCI)
# Compounds without any hit were thinned out: in the full panel of roughly 83,000, 20% have a hit.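 Single-dose data. Exposure time 48 hours. Values below 10 considered active.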 Unmarked numbers belong to inactive results. Activity calls are given as the source filed them.
# Legend:
# Test in all cases: NCI-60 one-dose screen, 48 h (100 = growth as untreated, 0 = no growth, -100 = all killed)
# Details in all cases: 10 µM unless noted
# SR leukemia = tested on: SR leukemia
# RPMI-8226 leukemia = tested on: RPMI-8226 leukemia
# OVCAR-8 ovarian = tested on: OVCAR-8 ovarian
# OVCAR-5 ovarian = tested on: OVCAR-5 ovarian
# OVCAR-4 ovarian = tested on: OVCAR-4 ovarian
# SK-OV-3 ovarian = tested on: SK-OV-3 ovarian
# OVCAR-3 ovarian = tested on: OVCAR-3 ovarian
# HS 578T breast = tested on: HS 578T breast
# NCI/ADR-RES ovarian = tested on: NCI/ADR-RES ovarian
# T-47D breast = tested on: T-47D breast
# BT-549 breast = tested on: BT-549 breast
# MDA-MB-435 melanoma = tested on: MDA-MB-435 melanoma
# SW-620 colon = tested on: SW-620 colon
# MCF7 breast = tested on: MCF7 breast
# HCT-116 colon = tested on: HCT-116 colon
# HCC-2998 colon = tested on: HCC-2998 colon
# KM12 colon = tested on: KM12 colon
# IGROV1 ovarian = tested on: IGROV1 ovarian
SMILES,growth (SR leukemia),growth (RPMI-8226 leukemia),growth (OVCAR-8 ovarian),growth (OVCAR-5 ovarian),growth (OVCAR-4 ovarian),growth (SK-OV-3 ovarian),growth (OVCAR-3 ovarian),growth (HS 578T breast) [%],growth (NCI/ADR-RES ovarian),growth (T-47D breast),growth (BT-549 breast) [%],growth (MDA-MB-435 melanoma),growth (SW-620 colon),growth (MCF7 breast),growth (HCT-116 colon),growth (HCC-2998 colon),growth (KM12 colon),growth (IGROV1 ovarian) [%]
Cc1cc2nc3c4cccc(O)c4n(CCN(C)C)c3nc2cc1C,4.12% (active),-5.71% (active),38%,55.3%,44.4%,46.3%,45.4%,72.8,32.3%,64.3%,77.4,45.4%,20.6%,23.5%,22%,24.5%,37.7%,–
Cc1cc2nc3c4cc([N+](=O)[O-])ccc4n(CCN(C)C)c3nc2cc1C,-16.7% (active),-36.4% (active),8.77% (active),-8.87% (active),9.25% (active),8.97% (active),-8.29% (active),20.7,-13.4% (active),10.6%,31.7,-32.2% (active),-5.68% (active),4.74% (active),2.59% (active),-37.2% (active),5.62% (active),–
CCC(=O)Oc1ccc(/C(=C(\C)c2ccccc2)c2ccc(OCCN3CCCCC3)cc2)cc1,20.3%,62.9%,81.6%,90.9%,80.6%,75.5%,–,72.9,74.8%,34.3%,82.6,81.4%,87.1%,24.2%,–,65.2%,65%,93.8
CCCOc1ccc(/C=N/Nc2cc(C)nc3ccc(Br)cc23)cc1,-1.3% (active),58.9%,88.2%,111%,88.1%,90.9%,99.8%,106,–,96.4%,99.3,85.8%,6.14% (active),37.3%,26.6%,57.3%,76.2%,–
COC(=O)C1=C(C(=O)ON)C2C=CC1(C(Cc1ccccc1)Nc1ccccc1)O2 (configuration not stated),4.9% (active),11.8%,91.2%,105%,69%,104%,-100% (active),108,94.6%,-51.1% (active),106,94.5%,-60% (active),83.3%,-73.8% (active),93.6%,103%,–
COc1cc2nc(-c3ccc(Cl)cc3)cc(OCCCN3CCOCC3)c2cc1OC,12.9%,20.4%,42.7%,42.8%,70.4%,68.4%,–,76.4,44.6%,28.2%,44.9,–,65%,50.2%,21.1%,66.8%,29.7%,35.6
O=Cc1cc2ccccc2nc1Oc1ccc(C(F)(F)F)cc1,23.6%,33%,91%,99.2%,98.6%,81.5%,–,89.7,92.9%,83.7%,99.7,103%,–,48.1%,102%,108%,92.4%,68.3
O=S(=O)(NCCCNc1nccc(-c2c(-c3cccc(F)c3)nc3sccn23)n1)c1cccc(F)c1,64.9%,28%,18.4%,110%,26.8%,66%,50.7%,63.7,17.6%,-2.25% (active),33.3,24%,76.7%,33.7%,48%,99.3%,30%,–
